TDP1 cell CPT = growth inhibition of DT40 Tdp1-/-;hTDP1 cells with camptothecin (screen for TDP1 inhibitors). 420,000 tested, 12% active. Potency, µM (top dose mostly 46.2 µM), hits mostly inhibitors. chicken DT40 Tdp1-/-;hTDP1 cells + 20 nM CPT, ATP luminescence, 48 h; further: nearly all actives have a fitted effect of over 55% in size
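Cell growth measured by CellTiter-Glo luminescence after a minimum 48 h, 37 C compound exposure with 20 nM CPT in Tdp1-knockout DT40 cells stably expressing hTDP1, seeded 400/well; qHTS titration format.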
ALOX12 inh = inhibitors of human 12S-lipoxygenase ALOX12 | purified 12hLO, xylenol orange hydroperoxide absorbance | P18054 | AID 1671190 | 580,000 tested, 1.1% active | Potency, µM (titrated, usually from 108 µM), actives largely listed as inhibitors
Target sequence (P18054 whole entry, looked up): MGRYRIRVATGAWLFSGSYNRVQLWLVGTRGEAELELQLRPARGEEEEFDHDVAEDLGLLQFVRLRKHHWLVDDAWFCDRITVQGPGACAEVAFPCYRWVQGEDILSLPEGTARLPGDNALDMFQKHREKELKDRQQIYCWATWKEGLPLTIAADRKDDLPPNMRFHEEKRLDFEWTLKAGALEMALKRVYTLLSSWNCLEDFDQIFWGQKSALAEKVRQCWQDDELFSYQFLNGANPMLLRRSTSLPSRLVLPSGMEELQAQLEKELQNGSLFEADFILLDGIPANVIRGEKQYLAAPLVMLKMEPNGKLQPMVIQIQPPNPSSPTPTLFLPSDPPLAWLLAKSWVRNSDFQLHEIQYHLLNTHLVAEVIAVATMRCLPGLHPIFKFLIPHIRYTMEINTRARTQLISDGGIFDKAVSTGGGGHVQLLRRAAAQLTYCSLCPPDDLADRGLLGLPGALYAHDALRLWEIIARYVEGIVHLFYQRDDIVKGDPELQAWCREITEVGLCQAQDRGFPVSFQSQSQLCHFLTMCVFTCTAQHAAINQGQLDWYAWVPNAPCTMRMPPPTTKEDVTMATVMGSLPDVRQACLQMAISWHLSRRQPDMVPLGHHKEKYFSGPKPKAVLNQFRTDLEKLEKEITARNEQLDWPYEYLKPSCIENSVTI
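Purified human 12hLO at 150 nM in 25 mM Hepes, 0.01% Triton X-100, pH 7.0, preincubated 15 min at room temperature with compound. Reaction started with 40 uM arachidonic acid, 30 min at room temperature. Hydroperoxide measured by Fe-xylenol orange, 573/405 nm absorbance ratio.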
ELG1 repair inh = inhibitors of ELG1-dependent DNA repair in HEK293T cells; HEK293T ELG1-luciferase reporter, luminescence, 16 h; DNA damage induced by 5-fluorouridine; Potency, µM (titrated, usually from 46.1 µM), hits mostly inhibitors; 330,000 tested, 2.3% active; AID 504467; further: nearly all actives have a fitted effect of over 55% in size
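Overnight (16 hr) co-exposure of 2,000 cells/well to 5-fluorouridine and compound at 37 °C preceded detection. Luciferase was quantified via ONE-Glo luminescence; loss of signal denotes inhibition.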
Gal4-VP16 FLuc = inhibits Gal4-VP16 luciferase reporter, ROR gamma counter-screen | Drosophila S2 Gal4-VP16 UAS-luciferase, luminescence, 20 h | Potency, µM (series often up to 53.6 µM), usual class: inhibitors | 310,000 tested, 3.5% active | AID 2546;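 further: Gal4-VP16 expression switched on by copper sulfate through the metallothionein promoter; nearly all actives have a fitted effect of over 50% in size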
DT40 TDP1 no CPT = qHTS for Inhibitors of human tyrosyl-DNA phosphodiesterase 1 (TDP1): qHTS in cells in absence of CPT; DT40 Tdp1-/- hTDP1 cells, no CPT, ATP luminescence, 48 h; Potency, µM (series often up to 46.2 µM), hits mostly inhibitors; 420,000 tested, 15% active; AID 686978, 2013; further: nearly all actives have a fitted effect of over 55% in size
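Seeded 400 DT40-hTDP1 cells/well (vehicle DMSO, no 20 nM CPT); pinned compounds; ≥48 hr at 37 °C; CellTiter-Glo luminescence as viability measure.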
RORg inh = inhibitors of mouse ROR gamma transcriptional activity | P51450 | Drosophila S2 Gal4-RORgamma UAS-luciferase reporter, 20 h | Potency, µM (highest dose often 53.6 µM), usual class: inhibitors | 310,000 tested, 5.4% active | AID 2551; further: nearly all actives have a fitted effect of over 60% in size
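Stably transfected Drosophila Schneider cells are the test system, with ROR gamma fused to Gal4 and luciferase under UAS control; luminescence is read after 20 hr of 700 uM copper sulfate induction at ambient temperature.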
A number is an active result; 0 = inactive; ? = inconclusive; - = no result given; ! = not active in a repeat; [ ] = dose if it differs, or a comment. This is a sample that favours compounds with a hit; in the whole collection about 15% have one here. The call rests on the fitted dose curve; in most records, active means well fitted curve in the direction sought with a large enough effect; inconclusive means small, poorly fitted or top-dose-only effect, or another doubt; inactive means no such curve, though single readings can be large; an effect the other way counts as inactive or inconclusive.

SMILES | TDP1 cell CPT | ALOX12 inh | ELG1 repair inh | Gal4-VP16 FLuc | DT40 TDP1 no CPT | RORg inh
CC(C)Oc1cccc(-c2cc(C(=O)N3CCN(c4ncccn4)CC3)c3ccccc3n2)c1 | - | 0 | 15µM | 11µM | - | 0
COc1ccc(OC)c(NC(=O)C(=O)NNC(=O)C23CC4CC(CC(C4)C2)C3)c1 | ? | 0 | 29µM | ? | ? | 2.5µM
CCC(CC)C(=O)N(C)c1c(C)nc2c(OCc3cccc(OC)c3)cccn12 | ? | 0 | - | - | 21µM | -
CC(C)N1CCc2c(sc(NC(=O)c3ccc(S(=O)(=O)N(C)C4CCCCC4)cc3)c2C(N)=O)C1 | ? | ? | - | - | 18.4µM | -
C(=N\N=C(c1ccccc1)c1ccccc1)/c1cccs1 | - | 0 | - | - | - | -
O=C(Cn1ccn2nc(-c3ccccc3)c(CO)c2c1=O)N1CCc2ccccc21 | - | 0 | - | - | - | -
COc1ccc(NC(=O)COc2cccc3c2OC(C)(C)C3)c(OC)c1 | ? | 0 | 0 | - | 16.4µM | -
O=C(O)c1ccc(N/N=C/C=C/c2ccc([N+](=O)[O-])o2)cc1 | 8.2µM | 0 | 0 | ? | 23µM | 0
CC(C(=O)NCc1ccccc1)n1c(CSCCOc2ccccc2)nc2ccccc21 (centres undefined) | ? | 0 | - | - | ? | -
Cc1cc(Cl)cc(Cl)c1OCCOc1cccc2cccnc12 | 23.1µM | 0 | 0 | ? | ? | ?
Cc1ccccc1-n1c(=S)[nH]c2nc3c(cc2c1=O)CCCC3 | 0 | 0 | 0 | 4.5µM | 0 | 1.3µM
O=C(Nc1ccc(-c2csnn2)cc1)C(Cl)(Cl)Cl | 16µM | 0 | 0 | 0 | 7.3µM | ?
C[C@H]1CCC(=O)N(CCSc2ccc(Br)cc2)CC1 | 16µM | 0 | ? | - | 18µM | -
CCOc1ccc(C(=O)c2cn(CC(=O)Nc3ccc(C)c(Cl)c3)c3ccc(OCC)cc3c2=O)cc1 | 0 | 0 | - | - | 0 | -
CCSc1nc(=O)c2c(n1C)NC(=O)CC2c1cc(C)ccc1C (centres undefined) | - | 0 | - | - | - | -
Cc1ccc(-c2nc3c4ccccc4ccn3c2Cc2cccc(F)c2)cc1 | - | 0 | - | - | - | -
O=C(CN(C(=O)c1cc2c(s1)CCC2)C1CCCC1)NCc1cccs1 | 8.2µM | 0 | ? | 0 | 18.4µM | 0
O=C(Cn1cccc1-c1nc(-c2ccc3c(c2)OCO3)no1)Nc1cc(F)cc(F)c1 | - | 0 | - | - | - | -
O=C(Nc1nc2ccccc2[nH]1)c1cccc(S(=O)(=O)N2CCOCC2)c1 | 0 | 0 | 0 | ? | 0 | 8.9µM
Cc1ccc(NC(C)(C)c2nnnn2-c2ccc(C)cc2)cc1 | - | 0 | - | - | - | -
COc1ccc(NC(=O)C2(C)Cc3c(-c4ccc(N(C)C)cc4)ccnc3O2)cc1 (centres undefined) | 29µM | 0 | - | - | ? | -
COc1ccccc1NC(=O)CN(c1ccccc1C)S(C)(=O)=O | 0 | 0 | 0 | 0 | 0 | 0
O=C(NN=Cc1ccccc1O)C(O)c1ccccc1 (centres undefined) | ? | 0 | - | - | 21µM | -
Cc1cc(C)c(NC(=O)c2cc(C)nc3ccccc23)c(C)c1 | - | 0 | - | - | - | -
N#Cc1c[nH]n2c(=O)c3c(nc12)CCCC3 | - | - | 0 | 0 | - | 0
SMILES | TDP1 cell CPT | ALOX12 inh | ELG1 repair inh | Gal4-VP16 FLuc | DT40 TDP1 no CPT | RORg inh
COc1ccc(NC(=S)N(CCCN2CCC(C)CC2)Cc2cccs2)cc1Cl | 26µM | 0 | 0 | 0[10 µM] | 18µM | 11µM
COc1ccccc1CC(=O)N1CCN(C(=O)c2nnn3c2COC(c2ccc(C)cc2)C3)CC1 (centres undefined) | - | 0 | - | - | - | -
N#C/C(=C/c1ccc(O)c(O)c1)c1nc2ccccc2[nH]1 | ? | 7.9µM | ? | 0 | ? | ?
CCN(CC)S(=O)(=O)c1ccc(N2CCN(C)CC2)c(NC(=O)c2ccccc2F)c1 | - | 0 | - | - | - | -
O=C(COC(=O)c1ccc(O)cc1O)Nc1ccc2ccccc2c1 | 15µM | 0 | ? | - | 13µM | -
COc1ccc(-c2nc3cc(NC(=O)c4ccc(Br)cc4)ccc3o2)cc1 | - | 0 | - | - | - | -
Cn1ccnc1C(NCC(O)COCc1cccs1)c1ccccc1 (centres undefined) | - | 0 | - | - | - | -
COc1ccc(NC(=O)COC(=O)c2cc(OC)c(OC)c(OC)c2)c([N+](=O)[O-])c1 | 0 | 0 | 0 | 0 | 0 | 0
O=C(O)c1ccc(N=Nc2c(O)ccc3ncccc23)cc1 | 4.1µM | 0 | ? | 3.2µM | 2.9µM | 1.1µM
O=C(C[C@H]1C/C=C\C[C@@H](Cc2ccc(F)cc2)C(=O)OC[C@H]2CCCN2C1=O)N[C@@H](CO)Cc1ccccc1 | ? | 0 | 0 | - | ? | -
COC(=O)c1ccc(C)c(NS(=O)(=O)c2ccc3ccccc3c2)c1 | - | 0 | - | - | - | -
N#Cc1ccc(-c2csc(NC(=O)C3CC3)n2)cc1 | 0.731µM | ? | 0 | 0 | 0.366µM | 0
C=CCN1C(=O)/C(=C/c2cccs2)S/C1=N\S(=O)(=O)c1ccc(F)cc1 | 0 | 0 | 0 | 0 | 0 | 0
CCN(C(=O)CSc1nc(C)nc2sc(C)c(C)c12)c1ccc(F)cc1 | 0 | 0 | 0 | - | ? | -
O=Cc1cc(Br)cc(Cl)c1O | - | 45µM | - | - | - | -
COc1cccc(-c2nnc3n2N=C(c2cc(OC)ccc2OC)CS3)c1 | ? | 0 | 18µM | 0 | 15µM | ?
Cc1ccc(NC(C)C(=O)Nc2sccc2C#N)cc1C (centres undefined) | - | 0 | - | - | - | -
CC(C)N1C(=O)N(c2ccc(Cl)cc2)C(C)(O)CC1(C)C (centres undefined) | 0 | 0 | 0 | 0 | 0 | 0
CCCCc1ccc(C(=O)Nc2ccc3nc(N(CC)CC)cc(C)c3c2)cc1 | ? | 0 | - | - | 18.4µM | -
Cc1ccc(C(=O)NCCC2=CCCCC2)cc1C | - | 0 | - | - | - | -
CC(=O)Nc1ccc(CN2CCCC(CCC(=O)NCc3ccccc3F)C2)cc1 (centres undefined) | 0 | 0 | 0 | 0 | 0 | 0
COc1ccc(NC(=O)C(c2ccc(OC)cc2)N(C)C(=O)Cc2cccs2)cc1 (centres undefined) | 23µM! | 0 | 0 | 0 | 0 | 0
Cc1cc(-c2cc3c(cn2)CN(Cc2ccccc2F)CCN3)ccn1 | - | 0 | - | - | - | -
Cc1ccc(C)c(OC(=O)c2ccc(CSc3ccc(Cl)cc3)cc2)c1 | - | 0 | - | - | - | -
COc1ccc(/C=C\C(=O)Oc2cccc(/C=N/NC(=O)Cc3ccc(OC)c(OC)c3)c2)cc1 | ? | 0 | ? | 13µM | ? | 0
CN1CCN(S(=O)(=O)c2ccc(SCCOc3ccc(Cl)cc3)nc2)CC1 | 0 | 0 | 0 | - | 16µM | -

Screens (PubChem)
